Assay outcomes from PubChem.
AMA1 RON2 block = inhibitors of Plasmodium falciparum AMA1-RON2 interaction; AlphaScreen AMA1-biotinylated RON2 peptide binding; Potency, µM (titrated, usually from 58.2 µM), inactives show at the highest dose activity change, negative = inhibition, most hits filed as inhibitors; 360,000 tested, 0.2% active;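 further: potency means the concentration at half of the fitted maximal effect; 0% = vehicle wells and -100% = peptide control; nearly all actives have a fitted effect of over 45% in size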
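AMA1 (3D7) with his tag at 25 nM final met compounds first, then biotinylated RON2 peptide at 25 nM; detection used donor plus acceptor beads, 10 µg/mL apiece, read by AlphaScreen after 30 min at room temperature.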
Pf growth 48h = P. falciparum growth inhibition at 48 hours (one generation); P. falciparum luciferase growth in erythrocytes, 48 h; Potency, µM (series often up to 28.7 µM), for inactives: top-dose activity change, negative = inhibition, most hits filed as inhibitors; 310,000 tested, 5.9% active; further: potency means the concentration at half of the fitted maximal effect; on the % scale 0 is the no-effect control and ±100 the full control effect
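Parasite viability was followed by luminescence of a genomically integrated firefly luciferase. Cultures held 0.1% parasitemia at 2% hematocrit (final), incubated under 5% CO2 at 37 C.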
Shiga toxin inh = Shiga toxin inhibition. 290,000 tested, 9.2% active. Vero cells, Shiga toxin protein synthesis inhibition reporter. inhibition, % at 38.7 µM; in the data active means inhibition mostly above about 28%, no sharp cut-off; inactive means mostly below about 43%; further: 0% is about no effect
Cycloheximide cs = counter-screen for Shiga toxin inhibitors: cycloheximide protein synthesis inhibition; cell reporter, cycloheximide protein synthesis inhibition counterscreen; max response, %; 300,000 tested, 12% active; AID 2314; in the data active means max response mostly above about 13%, no sharp cut-off; inactive means mostly below about 14%; further: read at 38.3 µM for the half of the compounds with a filed dose; 0% is about no effect
Pf growth 96h = inhibits malaria parasite growth, 96 h | P. falciparum luciferase reporter growth, 96 h | Potency, µM (series often up to 28.7 µM), for inactives: at the highest dose activity change, negative = inhibition, usual class: inhibitors | 320,000 tested, 6.9% active | AID 504834; further: potency means the concentration at half of the fitted maximal effect; on the % scale 0 is the no-effect control and ±100 the full control effect
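Plates of compound plus infected erythrocytes (2% hematocrit, 0.05% parasitemia final) incubate 96 hours, 37 C, 5% CO2. Detection reagent added; reduced luminescence from the parasites' luciferase reporter flags inhibition.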
SARS PLP yeast = inhibitors of SARS-CoV papain-like protease in yeast; S. cerevisiae expressing SARS-CoV PLpro, growth rescue; Potency, µM (top dose mostly 32.9 µM), inactives show top-dose activity, positive = growth rescue, usual class: activators; 330,000 tested, 0.19% active; AID 485353; calls by dose curve; further: potency means the concentration at half of the fitted maximal effect; 0% is about no effect; nearly all actives have a fitted effect of over 55% in size
Active calls of the source: *; ? = inconclusive; nt = not tested or not shown. This is a sample that favours compounds with a hit; in the whole collection about 19% have one here. Unless noted, the call rests on the fitted dose curve; in most records, active means well fitted curve in the direction sought with a large enough effect; inconclusive means small, poorly fitted or top-dose-only effect, or another doubt; inactive means no such curve, though single readings can be large; an effect the other way counts as inactive or inconclusive.

SMILES | AMA1 RON2 block | Pf growth 48h | Shiga toxin inh | Cycloheximide cs | Pf growth 96h | SARS PLP yeast
CC(=O)Nc1cc(C(=O)N2CCc3ccccc3C2)ccc1Sc1ccc(Cl)cc1 | -14% | 0% | -11 | -3 | 388% | -32%
OC12CCCCC1C(c1ccc3c(c1)OCO3)N(Cc1ccc(F)cc1)CC2 (centres undefined) | -9% | 13µM* | 24 | -2 | 9.3µM* | -1%
O=C(COCC(=O)N/N=C/c1ccccc1F)N/N=C/c1ccccc1F | 0% | -14% | 22 | 11 | 9.3µM* | 8%
COc1ccc(OC)c(/C=C/c2ccc3cccc(O)c3n2)c1 | nt | 4.1µM* | 89* | 59* | 39% | -5%
COc1ccccc1NC(=O)Nc1cccc(C)n1 | 2% | -17% | 24 | 8 | 78% | 3%
CCOC(=O)c1c(-c2cccs2)csc1NC(C)=O | -11% | -14% | -5 | -2 | ? | -5%
C#CCNC(=O)C1=C[C@@H](c2ccc(C(F)(F)F)cc2)[C@H](CCCO)[C@@H](OCC)O1 | 7% | ? | -10 | 1 | 12µM* | 0%
CCc1ccc(N2C(=O)c3cc(N4CCOCC4)c([N+](=O)[O-])cc3C2=O)cc1 | nt | 4% | 18 | -3 | 7.4µM* | -5%
COc1ccc(/C=N/N2CCN(C)CC2)cc1O | -7% | 15% | 4 | 0 | 13% | -2%
Cc1cc(-c2onc3ccc(Cl)cc23)ccc1O | -5% | -11% | 50* | 27* | 15% | -3%
CCOc1ccccc1N(C(=O)CNC(=O)c1ccco1)C(C(=O)NC(C)(C)C)c1ccncc1 (centres undefined) | 2% | -34% | 17 | -2 | nt | 14%
O=C(NCCN1CCCC1)c1cc(-c2ccncc2)nc2ccc(S(=O)(=O)N3CCOCC3)cc12 | 5% | 12µM* | 4 | -3 | ? | 3%
COc1ccc(-c2ccc(NS(=O)(=O)c3cc([N+](=O)[O-])c(C)c([N+](=O)[O-])c3)cc2)nn1 | -1% | 28% | 1 | -2 | 32% | 1%
CC(=O)Nc1ccc(S(=O)(=O)Nc2nnc(C(C)(C)C)s2)cc1 | 0% | nt | -3 | -1 | nt | ?
CCOc1ccc(C(=O)O/N=C(\N)c2ccccn2)cc1 | 32% | -90% | -20 | -12 | 0% | -17%
O=C(c1cc(COc2ccc(F)c(F)c2)on1)N1CCN(C/C=C/c2ccccc2)CC1 | 5% | ? | 45* | 37* | -8% | -12%
CC(NC(=O)c1ccccc1)C(=O)OCC(=O)c1ccc(Br)cc1 (centres undefined) | -3% | 16% | 10 | -1 | 7% | -1%
NNC(=O)c1cc2ccccc2cc1O | 35% | ? | 10 | 7 | 10% | ?
Cc1cccc(NC(=O)c2ncn3c2C(=O)NC[C@H]3C)c1 | 66% | nt | nt | nt | nt | nt
O=C1CC(N2CCN(Cc3ccccc3)CC2)C(=O)N1c1ccc2c(c1)OCCO2 (centres undefined) | -6% | 5% | 43* | 21* | nt | -3%
CCN(CC(=O)N1CCN(C)CC1)S(=O)(=O)c1ccc(Cl)cc1 | -1% | -14% | 6 | -1 | 9.3µM* | 8%
Cc1ccc(C)c(Cn2nnc3c(=O)[nH]c(C4CCN(S(=O)(=O)c5ccc(S(=O)(=O)NC6CC6)cc5)CC4)nc32)c1 | -19% | 2.6µM* | 29 | -1 | -1% | 2%
COC(=O)C(C)n1cnc2c(cnn2-c2ccc(Cl)cc2)c1=O (centres undefined) | 0% | 28% | 69* | 54* | nt | 3%
O=C(NCc1nnc(SCC(=O)N2CCCC2)o1)c1c(F)cccc1F | 2% | -3% | -3 | -2 | 20% | 0%
Cc1cc(C)n(-c2nc3ccccc3nc2N2CCN(S(=O)(=O)c3ccc(F)c(C)c3)CC2)n1 | 0% | ? | -17 | -3 | nt | 4%
O=C(N=Nc1c(O)[nH]c2ccc([N+](=O)[O-])cc12)c1ccccc1[N+](=O)[O-] | -11% | -12% | 19 | -1 | ? | 0%
Cc1cc(/C=C2/SC(=O)N(CC(=O)N3CCOCC3)C2=O)c(C)n1-c1ccccc1F | -3% | 67% | 47* | 22* | 30% | -4%
